# Data from PubChem BioAssay (Tox21).
# Inconclusive results are not listed. Values without a mark were called inactive. Calls follow the shape of the full dose curve.
# Assay: qHTS assay to identify small molecule agonists of the hypoxia (HIF-1) signaling pathway - cell viability counter screen (AID 1224844); also: nearly all actives have a fitted effect of over 50% in size
# Settings: HRE-bla ME-180 viability, CellTiter-Glo luminescence, 17 h; series mostly up to 76.8 µM; activity change, negative = cytotoxicity: at the top concentration
# Description: National Center for Advancing Translational Sciences [NCATS]
# NIH Chemical Genomics Center [NCGC]
# U.S. Environmental Protection Agency [EPA]
# National Institutes of Environmental Health Sciences [NIEHS]
# National Toxicology Program [NTP]
# U.S. Food and Drug Administration [FDA]
# Hypoxia-inducible factor-1 (HIF-1) is the major hypoxia-regulated transcription factor that controls cellular responses to low oxygen concentration. HIF-1 is composed of two subunits: hypoxia responsive HIF-1-alpha and constitutively expressed HIF-1-beta, which is also known as aryl hydrocarbon receptor nuclear translocator. During hypoxic conditions, HIF-1-alpha heterodimerizes with HIF-1-beta and translocates into the nucleus where the HIF-1 complex binds to the hypoxia-response element (HRE) and activates expression of target genes such as VEGF (vascular endothelial growth factor). The HIF-1 pathway is essential to normal growth and development, and is involved in the pathophysiology of cancer, inflammation, and ischemia.
# Using a beta-lactamase reporter-gene under control of the hypoxia response element, a cell-based assay [CellSensor(TM) HRE-bla ME-180 from Life Technologies, Carlsbad, CA] was used to measure hypoxia-induced signaling. Tox21 10K library compounds were measured for their ability to induce the reporter gene activity. The cytotoxicity of the Tox21 compound library against HRE-bla ME-180 cell line was tested in parallel by measuring cell viability using CellTiter-Glo assay (Promega, Madison, WI) in the same assay wells.
# Tox21 Assay Protocol Summary:
# HRE-bla ME-180 cells were dispensed at 2,000 cells per well in 6 uL of assay medium containing 0.5% dialyzed FBS into black wall/clear-bottom 1536-well plates using a Multidrop Combi (Thermo Scientific, Waltham, MA) dispenser. After the assay plates were incubated at 37C and 5% CO2 for 5 hrs, 23 nL of compounds dissolved in DMSO, positive controls or DMSO only was transferred to each well of the assay plate using a Pintool station (Kalypsys, San Diego, CA). The assay plates were incubated at 37C and 5% CO2 for 17 hrs. One uL of LiveBLAzerTM B/G FRET substrate (CCF4-AM) (Life Technologies) was added to each well using a Flying Reagent Dispenser (FRD, Aurora Discovery, San Diego, CA). After 2 hr incubation at room temperature, fluorescence intensity (405 nm excitation, 460 nm and 530 nm emissions) was measured using an Envision plate reader (PerkinElmer, Shelton, CT). For cytotoxicity, 4 ul/well of CellTiter-Glo reagent was added into the assay plates using an FRD. After 30 min incubation at room temperature, the luminescence intensity was measured using a ViewLux plate reader (PerkinElmer).
# % is scaled to controls: 0 for no effect and ±100 for the full control effect.
row,SMILES,"activity change, negative = cytotoxicity"
1,CNCc1ccccc1,0.48% [at 35.3 µM]
2,CCOC(=O)CC#N,0.136%
3,O=C(Oc1ccccc1C(=O)O)c1ccccc1O,-0.818% [at 35.3 µM]
4,CC(C)C(=O)c1ccccc1,0.75%
5,CO/N=C(/C(=O)N[C@@H]1C(=O)N2C(C(=O)O)=C(Cn3nnc(C)n3)CS[C@H]12)c1csc(N)n1,-2.97% [at 35.3 µM]
6,CCOC(=O)C(=O)c1csc(NC=O)n1,2.76% [at 35.3 µM]
7,O=C(Nc1cccc(C2=NCCN2)c1)Nc1cccc(C2=NCCN2)c1,3.42% [at 15.8 µM]
8,NC(=O)C1(N2CCCCC2)CCN(CCCC(=O)c2ccc(F)cc2)CC1,3.4% [at 35.3 µM]
9,O=c1[nH]c(=O)c2ccccc2o1,2.75% [at 35.3 µM]
10,CC1=CC[C@H](CC=O)C1(C)C,4.52%
11,CCc1nccnc1C,1.71%
12,Cc1ccccc1OCC1CO1 (stereo not given),5.24%
13,CN(C)CCCNCCC#N,4.16%
14,CCN(CC)C(=O)C1CN2CCc3cc(OC)c(OC)cc3C2CC1OC(C)=O (stereo not given),8.97% [at 35.3 µM]
15,CC(=O)OCC(=O)[C@@]1(O)[C@H](OC(C)=O)C[C@H]2[C@@H]3CCC4=CC(=O)C=C[C@]4(C)[C@@]3(F)[C@@H](O)C[C@@]21C,-7.74% [at 35.3 µM]
16,C[C@H]1O[C@H](O[C@H]2[C@H](O)[C@@H](O)[C@@H](O[C@H]3[C@H](O)[C@@H](O)[C@H](O)O[C@@H]3CO)O[C@@H]2CO)[C@H](O)[C@@H](O)[C@@H]1N[C@H]1C=C(CO)[C@@H](O)[C@H](O)[C@H]1O,-0.474% [at 35.3 µM]
17,COc1ccc(NS(=O)(=O)c2ccc(N)cc2)nn1,-0.686% [at 35.3 µM]
18,O=C1NC2NC(=O)NC2N1 (stereo not given),0.164%
19,CCCCOC(=O)C(C)OC(=O)CCC (stereo not given),2.66%
20,CCOC(=O)OCC/C(SC(=O)OCC)=C(\C)N(C=O)Cc1cnc(C)nc1N,7.43% [at 35.3 µM]

row,SMILES,"activity change, negative = cytotoxicity"
1,CC(=O)OC(C)(C)Cc1ccccc1,6.57%
2,CC(CC(=O)O)CC(C)(C)C (stereo not given),-8.29%
3,Cc1ccccc1C,4.23%
4,COc1cc2c(Nc3ccc(Br)cc3F)ncnc2cc1OCC1CCN(C)CC1,-9.55% [at 35.3 µM]
5,C[C@H](CCC(=O)O)[C@H]1CC[C@H]2[C@@H]3[C@H](O)C[C@@H]4C[C@H](O)CC[C@]4(C)[C@H]3C[C@H](O)[C@]12C,0.132% [at 35.3 µM]
6,COC(OC)C(C)c1ccccc1 (stereo not given),-15.1%
7,Nc1ccc(C(=O)OCC(O)CO)cc1 (stereo not given),0.468% [at 35.3 µM]
8,CCCOCCOCCOCCO,-13.7%
9,CC(C)C(=O)Nc1cccc(C(F)(F)F)c1,1.12% [at 35.3 µM]
10,CC(C)CCC(=O)CCC(C)C,1.53%
11,C[C@H](CCC(=O)NCC(=O)O)[C@H]1CC[C@H]2[C@@H]3[C@H](O)C[C@@H]4C[C@H](O)CC[C@]4(C)[C@H]3C[C@H](O)[C@]12C,-12%
12,O=C(/C=C/c1ccccc1)NCCO,0.33% [at 35.3 µM]
13,CC(=O)Nc1ccc(C)cc1,-1.67%
14,C=C(C)C(=O)OC,-3.52%
15,CCCCCCCCCCC,-27.4%
16,C=CCOc1c(Br)cc(Br)cc1Br,-1.25%
17,Cc1oc(=O)oc1CN1CCN(c2cc3c(cc2F)c(=O)c(C(=O)O)c2n3C(C)S2)CC1 (stereo not given),4.96% [at 35.3 µM]
18,Cc1cc(O)c2c(c1)C(=O)c1cccc(O)c1C2=O,0.498% [at 35.3 µM]
19,C=CCOCC(CO)(COCC=C)COCC=C,1.43% [at 35.3 µM]
20,CCCCC(CC)C(=O)OC(C)C (stereo not given),2.54%
